# Source: PubChem (several laboratories)
# Sampled rows, rich in hits. Any-hit rate of the full collection: about 2.2%.
# KLF5 inh – suppresses KLF5 promoter-driven expression; DLD-1 KLF5 promoter-luciferase reporter, luminescence; inhibition, % at 5 µM; 290,000 compounds, 0.23% hits;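 active = inhibition above a per-plate limit of that plate's mean compound inhibition plus 3 SD, cut at about 60% in these data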;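 also: 0% = DMSO wells and 100% = LY294002 at 200 µM; higher means less KLF5 promoter-driven luciferase light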
# BaF3 tox – reduces parental Ba/F3 cell viability, JAK2V617F counter-screen; inhibition, % at 5.6 µM; CellTiter-Glo ATP luminescence; 220,000 compounds, 1.1% hits; AID 1486;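 active = inhibition above a per-campaign cutoff, the mean inhibition of all tested compounds plus 3 SD, cut at about 27% in these data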;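 also: 0% = DMSO wells and 100% = JAK Inhibitor I control wells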
# IEC-6 tox – counter-screen for KLF5 inhibitors: cytotoxicity in IEC-6 cells. IEC-6 cytotoxicity, luminescence viability. inhibition, % at 5 µM. AID 1825. 290,000 compounds, 0.78% hits; in the data active = inhibition above about 22%;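 also: 0% = plate median of test compound wells and 100% = cytotoxic reference compound wells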
# Ba/F3 V617F tox – lowers viability of Ba/F3 cells expressing EpoR and JAK2V617F | ATP luminescence | inhibition, % at 5.6 µM | 220,000 compounds, 1.1% hits | AID 1446;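 active = inhibition above the campaign mean plus 3 SD over all tested compounds, cut at about 24% in these data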;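 also: cytokine-independent growth of Ba/F3 cells driven by EpoR plus mutant JAK2; 0% = DMSO-treated cells and 100% = JAK inhibitor I control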
# aSyn UTR inh – 5' untranslated region of α-synuclein, MLPCN primary screen | alpha-synuclein 5'UTR reporter, inhibitor activity | inhibition, % (tested at 7.5 µM) | 300,000 compounds, 0.82% hits | AID 1813; in the data active = inhibition above about 60%;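 also: H4 neuroglioblastoma cells stably carrying SNCA 5'UTR luciferase fusion; 0% = DMSO wells and 100% = positive control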
# APP transl inh – APP translation inhibition; SH-SY5Y APP 5'UTR-luciferase reporter, luminescence; inhibition, % at 2 µM; 190,000 compounds, 0.82% hits;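 active = inhibition above a set limit, derived from the sample mean plus 3 SD, cut at about 45% in these data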
# An asterisk follows results filed as active; ? = inconclusive; · = no result shown.
SMILES,KLF5 inh,BaF3 tox,IEC-6 tox,Ba/F3 V617F tox,aSyn UTR inh,APP transl inh
COc1ccc(N(CC(=O)NC2CCCC2)C(=O)CCC(=O)Nc2cc(C)on2)cc1OC,-10,·,3,·,-1,·
CCN(C(=O)c1ccc(C(C)(C)C)cc1)c1nnc(Cn2nnc3ccccc32)s1,-28,55*,9,27*,-23,13
CCNc1nc(NC(C)(C)C)nc(N2CCCC2)n1,-35,2,0,-2,4,-6
CC(=O)Oc1ccc(/C=C/c2nc3ccccc3c(=O)o2)cc1,2,·,2,·,45,·
CN1/C(=C/c2cc[n+](C)c3ccccc23)C=Cc2ccccc21,11,63*,-2,76*,·,2
COC(=O)NC(=S)Nc1ccc(Oc2ccc(Cl)cc2Cl)c(Cl)c1,6,8,12,2,-2,-2
CN(C)CCCNc1nc(-c2ccccc2)nc2ccccc12,-11,5,4,5,-8,·
O=C(C1=C[C@H](c2ccccc2)C[C@H](OCCCCO)O1)N1CCN(Cc2ccccc2)CC1,-13,1,-3,1,-20,9
CN(C)c1cccc(NC2=CC(=[N+]3CCOCC3)CC(C)(C)C2)c1,-18,4,-2,2,1,5
Cc1ccc(C(C)C)c(OCC(=O)Nc2ccc3c(c2)nc(CCN2CCCCC2)n3C)c1,-14,·,6,·,110*,·
CC(=O)NS(=O)(=O)c1ccc(NC(=O)c2cccc3ccccc23)cc1,·,·,·,·,15,·
O=Nc1ccc(O)c2ncccc12,10,103*,19,99*,-236,·
CC1=C(C)/C(=N\OS(=O)(=O)c2ccccc2)C=CC1=O,-36,91*,-5,91*,-80,74*
CCc1ccc2c(c1)[C@H]1OCC[C@H]1[C@@H](c1cccs1)N2,-12,41*,9,19,38,65*
Cc1ccccc1N=Nc1ccc(O)c2ncccc12,-6,1,-2,3,?,77*
CCN1CCN(CCCNC(=O)c2ccc(/C=C3/Oc4ccccc4N(Cc4cccc(C)c4)C3=O)cc2)CC1,-10,·,-1,·,101*,·
O=C(Nc1ccc(Oc2cccc(C(F)(F)F)c2)nc1)c1ccco1,-30,-2,8,0,39,·
Nc1c2c(nc3c1CCCC3)CCCC2 (tested in a mixture with another compound),-46,·,-3,·,-2,·
COc1ccc2cc[nH]c2c1,-32,8,5,-2,71*,-4
COc1ccc(C2=NN(c3nc(-c4ccc(CNC(C)=O)cc4)cs3)C(c3ccco3)C2)cc1 (stereo not given),-9,·,1,·,-78,·
CN(CCCC(=O)O)c1ccc(N=Nc2ccc([N+](=O)[O-])cc2)cc1,·,·,·,·,-65,·
CC(C(=O)NC1CCCCC1)N(Cc1ccccc1)C(=O)c1snc(C(N)=O)c1N (stereo not given),-10,·,4,·,-17,·
CCOc1ccc(N=c2cc(-c3ccc(OC)cc3)oc3ccccc23)cc1,-28,71*,1,5,1,4
CN1/C(=C\C(=O)COC(=O)c2ccc(O)c(O)c2)C(C)(C)c2ccccc21,-14,51*,4,52*,-2,17
N#Cc1ccccc1COc1ccc(/C=C/C(=O)O)cc1,-2,5,0,8,71*,60*
SMILES,KLF5 inh,BaF3 tox,IEC-6 tox,Ba/F3 V617F tox,aSyn UTR inh,APP transl inh
COc1cccc(/C=N/Nc2cc(N3CCOCC3)ncn2)c1O,39,·,-6,·,72*,·
CCCCn1c(=N)n(CC(O)COc2ccccc2)c2ccccc21 (stereo not given),-10,7,1,4,-7,1
N#Cc1c(-c2ccc(Cl)cc2)c2c([nH]c1=O)-c1ccccc1OC2,5,51*,-2,12,17,·
Cc1cccc(C)c1NC(=S)N=Nc1c(O)n(C)c2ccc(S(=O)(=O)N3CCOCC3)cc12,-19,2,-10,-1,71*,20
CN1CCN(C(c2ccc(Cl)cc2)c2cc(Cl)c3cccnc3c2O)CC1 (stereo not given),51,·,6,·,77*,·
CCC/C=N/NC(=O)c1[nH]c2c([N+](=O)[O-])cccc2c1C,7,2,9,-5,21,89*
COc1ccccc1/C=N\NC(=O)c1c(C)nc2ccc(Cl)cn12,-6,·,8,·,-13,·
O=C(Nc1nc(-c2ccccn2)cs1)c1cc(Cl)ccc1[N+](=O)[O-],64*,61*,83*,72*,116*,76*
CSc1nnc(N2C(=O)C(O)=C(C(=O)c3ccc(C)o3)C2c2ccc(C)cc2)s1 (stereo not given),-71,·,-3,·,5,·
COc1ccc2nc(C)cc(Nc3ccc(C)cc3)c2c1,-28,·,4,·,27,·
CCN(CC)c1ccc(NC(=O)CCCCCN2C(=O)c3ccccc3C2=O)cc1,1,7,0,3,-4,5
Cc1cc(C)cc(N(C(=O)c2csnn2)C(C(=O)NC2CCCCC2)c2ccccn2)c1 (stereo not given),-20,·,4,·,12,·
CCC(=O)c1cn(CC(=O)OC)c2ccccc12,-28,2,-5,-3,-18,68*
Cc1ccc(-n2c(=O)c(C#N)cc3c(=O)n4ccccc4nc32)cc1,3,3,-4,-2,-5,2
O=C(Nc1ccc(F)cc1)Nc1cc(OCC(F)(F)F)cc(OCC(F)(F)F)c1,-16,2,6,6,86*,18
COc1ccc(Cn2c(-c3ccc(C)cc3)c[n+]3ccccc23)cc1,7,71*,10,90*,-20,1
COc1ccc(OC)c(C2NC(=O)NC(C)=C2C(=O)OCc2ccccc2)c1 (stereo not given),7,·,-1,·,13,·
CCCCn1c(N)c(N(CCOC)C(=O)CN(C)S(=O)(=O)c2ccc(F)cc2)c(=O)[nH]c1=O,·,·,·,·,0,·
N#Cc1sc2nc(N3CCCCC3)c3c(c2c1N)CCCC3,2,5,-2,-1,50,9
CCOc1ccc(NC(=O)C2CSC(c3ccncc3)=N2)cc1 (stereo not given),18,7,8,2,-25,46*
Cc1ccc(NC(=O)CCn2c(=O)c3cccn3c3ccccc32)c(C)c1,-23,·,-8,·,-18,·
CCCCCc1ccc(OCCC[n+]2ccccc2)c(CCCCC)c1,-1,84*,21,100*,3,·
CC(C)(C)c1ccc(C(=O)Nc2ccc(CC(=O)O)cc2)o1,48,4,0,0,111*,·
Cc1ccc(-c2cc[n+](Cc3ccccc3)cc2)cc1,-18,73*,4,85*,·,-4
COc1ccc(/C=N/NC(=O)c2ccncc2)cc1COc1ccc(NC(C)=O)cc1,-15,1,-2,0,80*,·
CC(C)OC(=O)c1ccccc1C(=O)c1ccc(N)c([N+](=O)[O-])c1,0,3,-2,-3,4,7
O=C(Cn1cnc2ccccc2c1=O)N1CCOCC1,16,-2,1,-1,20,50*
